Source: PubChem (National Center for Advancing Translational Sciences (NCATS))
Compounds with a hit are over-represented: about 10% of the library has one in this group of screens.
HEK cytotox: Cytotoxic Profiling in HEK 293 Cell Line of Diverse Libraries Using Quantitative High-Throughput Screening | HEK 293 viability, ATP luminescence (CellTiter-Glo), 48-72 h | Potency, µM (titrated, usually from 115 µM), without a hit: at the highest dose activity change, negative = cytotoxicity, hits mostly inhibitors | 6.6% of 94,000 active | AID 1345083, 2018; also: nearly all actives have a fitted effect of over 60% in size
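HEK 293 cells seeded at 250 cells/well were exposed to compound for 48 or 72 hr at 37 degree Celsius. Viability taken as ATP content by CellTiter-Glo luminescence.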
Luciferase inh: Firefly luciferase inhibition profiling of diverse chemical library using quantitative high-throughput screening. 2.5% of 76,000 active. purified P. pyralis luciferase, luminescence, biochemical. Luciferin 4-monooxygenase (Photinus pyralis), P08659. Potency, µM (doses to about 115 µM), hits mostly inhibitors; also: nearly all actives have a fitted effect of over 65% in size
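Luminescence read by CCD imager after adding enzyme (10nM final) to wells holding compound, titrated in qHTS. Substrates 10uM each D-luciferin and ATP; buffer 50mM Tris acetate pH 7.5, 10mM Mg acetate, Tween-20, BSA.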
NIH3T3 tox: Cytotoxic Profiling in NIH 3T3 Cell Line of Diverse Libraries Using Quantitative High-Throughput Screening; NIH 3T3 viability, CellTiter-Glo ATP luminescence, 48-72 h; Potency, µM (doses to about 96.7 µM), without a hit: at the highest dose activity change, negative = cytotoxicity, most hits filed as inhibitors; 4.3% of 94,000 active; AID 1345082, 2018; also: nearly all actives have a fitted effect of over 55% in size
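Cytotoxicity was measured by CellTiter-Glo ATP luminescence after 48 or 72 h compound exposure at 37 °C. Mouse NIH 3T3 fibroblasts were seeded at 400 cells/well and dosed by 23 nL pin transfer.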
GPT2 inhibitor: Primary qHTS assay for inhibitors of Glutamate pyruvate transaminase 2 (GPT2). Recombinant GPT2, coupled pyruvate oxidase/HRP Amplex Red fluorescence. Potency, µM (titrated, usually from 57.7 µM), inactives show at the highest dose activity change, negative = inhibition, most hits filed as inhibitors. 0.25% of 100,000 active. AID 1671188, 2021; also: nearly all actives have a fitted effect of over 60% in size
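Inhibition is scored from Amplex Red fluorescence generated when pyruvate oxidase and HRP act on pyruvate released by GPT2. Reactions contain 10ng/uL enzyme, 250uM a-KG and 2mM L-alanine and run 30 min at room temperature.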
NPR1 antag: Natriuretic polypeptide receptor (hNpr1) antagonism - Primary qHTS; Atrial natriuretic peptide receptor 1 (Homo sapiens), P16066; HEK293 hNpr1 GloSensor cGMP, ANP-stimulated luminescence; Potency, µM (titrated, usually from 46.3 µM), for inactives: at the highest dose activity change, negative = inhibition, hits mostly inhibitors; 1.6% of 76,000 active; calls by dose curve; also: nearly all actives have a fitted effect of over 60% in size
Target sequence (P16066 whole entry, looked up): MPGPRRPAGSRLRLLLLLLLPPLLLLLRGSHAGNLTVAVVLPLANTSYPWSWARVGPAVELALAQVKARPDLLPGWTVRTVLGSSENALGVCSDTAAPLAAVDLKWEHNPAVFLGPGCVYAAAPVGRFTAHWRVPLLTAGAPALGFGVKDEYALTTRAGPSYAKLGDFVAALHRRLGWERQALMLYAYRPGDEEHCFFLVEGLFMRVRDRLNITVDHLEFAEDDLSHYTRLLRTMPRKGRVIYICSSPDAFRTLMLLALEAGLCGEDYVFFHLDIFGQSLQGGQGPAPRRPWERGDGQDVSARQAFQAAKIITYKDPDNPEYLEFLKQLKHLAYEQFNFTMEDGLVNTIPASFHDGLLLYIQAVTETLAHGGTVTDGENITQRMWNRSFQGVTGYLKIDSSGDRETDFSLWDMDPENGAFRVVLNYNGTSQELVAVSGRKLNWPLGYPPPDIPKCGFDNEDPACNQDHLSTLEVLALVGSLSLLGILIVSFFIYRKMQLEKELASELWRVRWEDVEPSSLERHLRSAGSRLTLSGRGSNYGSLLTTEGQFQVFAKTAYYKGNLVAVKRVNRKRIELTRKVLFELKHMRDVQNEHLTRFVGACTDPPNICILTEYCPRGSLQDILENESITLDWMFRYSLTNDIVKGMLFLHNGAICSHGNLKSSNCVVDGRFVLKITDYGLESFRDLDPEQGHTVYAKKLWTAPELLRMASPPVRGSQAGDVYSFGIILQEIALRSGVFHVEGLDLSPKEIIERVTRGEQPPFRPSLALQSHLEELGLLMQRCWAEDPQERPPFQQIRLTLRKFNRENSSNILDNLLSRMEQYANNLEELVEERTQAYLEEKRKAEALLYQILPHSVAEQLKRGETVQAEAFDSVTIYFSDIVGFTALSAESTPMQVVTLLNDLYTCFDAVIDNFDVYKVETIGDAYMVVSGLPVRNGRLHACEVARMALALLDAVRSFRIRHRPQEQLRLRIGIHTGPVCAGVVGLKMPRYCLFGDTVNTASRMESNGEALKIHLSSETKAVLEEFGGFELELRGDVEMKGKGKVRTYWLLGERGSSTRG
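Compound pre-incubated 30 min at room temperature on GloSensor-loaded HEK293 cells stably carrying hNpr1 and the pGS-40F cGMP biosensor. Stimulation uses hNppA at 0.1 nM final; luminescence is taken at baseline and 20 min post-agonist.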
The depositor's hits bear a star; i = inactive; ? = inconclusive; . = not tested or not shown; ! = not confirmed by another sample; [ ] = dose if it differs, or a comment. Unless noted, calls follow the shape of the dose curve; as a rule, active = well fitted curve in the direction sought with a large enough effect; inconclusive = small, poorly fitted or top-dose-only effect, or another doubt; inactive = no such curve, though single readings can be large; an effect the other way counts as inactive or inconclusive. % is scaled to controls: 0 for no effect and ±100 for the full control effect; potency is read from the fitted curve at half-maximal effect.

SMILES	HEK cytotox	Luciferase inh	NIH3T3 tox	GPT2 inhibitor	NPR1 antag
O=C(C1CCC1)N1CCC(Oc2cccc(F)c2)C1 (centres undefined)	-3%	i	-1%	-11%	3%
COc1ccc2ccc(OCc3nc(C(=O)N4CCCC(C)(CO)C4)co3)cc2c1 (centres undefined)	?	?	?	?	11µM*
CCC1Oc2ccc(NC(=O)C3CCCC3)cc2CN(Cc2ccc(F)cc2)C1=O (centres undefined)	?	i	?	-12%	-22%
Cc1nnc(-c2cc(-c3cnn(C)c3)ccn2)n1-c1ccccc1	?	i	89µM*	-6%[88.5 µM]	3%[70.6 µM]
CCc1[nH]c2ccc(CNC(=O)[C@H]3[C@@H]4C=C[C@@]5(CN(C)C(=O)[C@@H]35)O4)cc2c1C	-2%	i	0%	-4%	6%
CN(Cc1ccc(F)cc1)c1ccc2ncc(Nc3cccc(N[S+](C)(=O)[O-])c3)n2n1	35µM*	i	32µM*	-9%	?
COc1ccc(-c2cc3c(=O)n(CCNC(=O)c4cc(OC)cc(OC)c4)ccn3n2)cc1	-5%	i	-23%	i	-17%
COc1cccc(C(O)c2nc(C(=O)Nc3ccc4c(c3)NC(=O)CO4)c(C)o2)c1 (centres undefined)	89µM*	63µM*	?	3%[88.5 µM]	-4%[70.6 µM]
C[C@@]12C(=O)N(CC3CC3)c3ccccc3[C@@H]1[C@@H](C(N)=O)CN2C(=O)c1cc2ccccc2s1	?	.	?	-12%[27.3 µM]	.
CC(C)(C)CC(=O)N1CCC(O)(c2csc(CN3CCc4ccccc4C3)n2)CC1	71µM*	i	?	?	-21%[70.6 µM]
COc1ccc(-c2noc(C(=O)O)c2[C@@H](C)NC(=O)c2cc(C)n(C)n2)cc1	i	i	2%[138 µM]	-4%[88.5 µM]	2%[70.6 µM]
CN(C)C[C@@H]1CN(Cc2ccccc2)C[C@H]1NS(=O)(=O)c1ccc(C#N)cc1	-26%	.	?	-3%	.
Cc1nn(-c2ccccc2)c2c1C(C1CC1)N(C1CCN(C(=O)c3ccccc3Cl)C1)C2=O (centres undefined)	35µM*	.	22µM*	.	.
COc1ccc(-c2cn3c(n2)N(C(=O)Cc2cccs2)CCC3)cc1	?	i	?	i	-2%
O=C(NCCC1=CCCCC1)C1CCN(C(=O)c2ncn3c2COC(c2ccccc2)C3)CC1 (centres undefined)	-7%	2µM*	-10%	i	-22%
O=C(NCc1ccc(F)cc1)C1CCCCN1Cc1ccc(-c2cccs2)cc1 (centres undefined)	?	.	?	-12%	.
N#Cc1cccc(-c2c(C(=O)NCCc3ccccc3F)nc3sccn23)c1	?	.	-28%	i	.
CCOC(=O)C1CCCN(C(=O)c2nc3sccn3c2-c2cccc(OC)c2)C1 (centres undefined)	-25%	.	-14%	i	.
O=C(NCc1ccc2c(c1)OCO2)c1cnc2c(c1)N(Cc1ccccc1)CCC2	?	i	50µM*	i	4%[70.6 µM]
CCN1C(=O)CCc2cc(NC(=O)c3ccc(F)cc3)ccc21	40µM*	?	?	i	2%
COc1ccccc1Cn1c(=O)c(C(=O)NCCCc2ccccc2)nc2cccnc21	?	.	?	3%	.
O=C(NCc1ccccn1)c1ccc2nc(-c3cccnc3Cl)oc2c1	?	.	?	4%	.
N#Cc1cccc(CN2CCc3nc(C(=O)Nc4cccc(C(F)(F)F)c4)oc3CC2)c1	?	?	?	-3%	11µM*
Cc1ccc(-c2cc3c(=O)n(CCNC(=O)c4cc(F)ccc4F)ccn3n2)cc1C	40µM*	?	?	i	-15%
COc1ccc(Cn2c(=O)c(C(=O)N3CCN([S+](=O)([O-])c4cccs4)CC3)nc3cccnc32)cc1	-30%	.	-19%	i	.
